Compounds with a hit are over-represented: about 3.4% of the library has one in this group of screens.
FBW7 activator: FBW7 E3 ligase activators, primary screen, biochemical, AlphaScreen, human; F-box/WD repeat-containing protein 7 (Homo sapiens), Q969H0; AlphaScreen FBW7–phospho-cyclin E peptide binding, activator screen; normalized activity (activation), % at 26.1 µM; 0.13% of 650,000 active; AID 1259310, 2017; in the data active = normalized activity above about 1.9%;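 note: purified mutant Fbw7 with reduced substrate affinity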
TEAD-YAP inh: TEAD-YAP interaction inhibition, primary screen, TEAD-YAP interaction inhibitor project, luminescence, HEK-TIYL cells | TEAD-Gal4/YAP UAS-luciferase luminescence | inhibition, % at 9.12 µM | 1.4% of 640,000 active | AID 1259422, 2018; in the data active = inhibition above about 32%;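 note: 0% = median of test compound wells and 100% = reference inhibitor wells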
GPR151 ag: activators of human GPR151, primary screen, cell-based, PathHunter beta-arrestin, luminescence. PathHunter beta-arrestin GPR151 cells. activation, % at 11.2 µM. 1% of 650,000 active. AID 1508602, 2020; in the data active = activation above about 4.9%;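 note: 0% = median of compound wells and 100% = cells with positive control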
Target sequence (Q8TDV0 whole entry, looked up): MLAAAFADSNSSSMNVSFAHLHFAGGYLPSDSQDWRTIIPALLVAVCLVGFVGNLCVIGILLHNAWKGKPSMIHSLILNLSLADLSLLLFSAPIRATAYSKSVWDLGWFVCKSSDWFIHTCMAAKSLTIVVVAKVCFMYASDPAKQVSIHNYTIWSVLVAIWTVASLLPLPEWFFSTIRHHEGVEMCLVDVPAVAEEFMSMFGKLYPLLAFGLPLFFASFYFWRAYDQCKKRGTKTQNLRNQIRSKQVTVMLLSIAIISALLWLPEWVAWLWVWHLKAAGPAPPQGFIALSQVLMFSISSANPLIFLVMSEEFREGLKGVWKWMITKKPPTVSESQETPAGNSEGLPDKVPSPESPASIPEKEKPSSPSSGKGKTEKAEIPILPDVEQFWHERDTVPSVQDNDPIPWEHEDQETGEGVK
MITF primary: MITF inhibitors, primary screen, biochemical, AlphaScreen, human; Microphthalmia-associated transcription factor (Homo sapiens), O75030; AID 1259374, 2018; 0.91% of 650,000 active; inhibition, % at 2.6 µM; AlphaScreen MITF homodimerization, bead proximity signal; in the data active = inhibition above about 50%;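 note: 0% = vehicle wells with protein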
GPR151 conf act: GPR151 activators, triplicate retest, confirmation, cell-based, PathHunter beta-arrestin, luminescence; shares compounds with GPR151 ag; GPR151 PathHunter beta-arrestin cells, 90 min; % of EA-reagent control over plate median; activation, % at 11.2 µM; 6,700 tested, under 10 active; AID 1508609, 2020;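 active = mean percent activation across replicates above the confirmation screen cutoff of 4.91%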
GPR119 ag: GPR119 activators in beta-arrestin cells, counter-screen for GPR151 activator project, cell-based, PathHunter beta-arrestin, luminescence, triplicate. shares compounds with GPR151 ag. 90 min; 0 = compound-well median, 100 = enzyme-acceptor control. activation, % at 11.2 µM. 0.3% of 6,700 active. AID 1508611, 2020;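 active = mean percent activation in the counterscreen above 29.09%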;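 note: counterscreen on off-target GPR119 to flag nonselective hits from the GPR151 activator screen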
* = called active by the depositor; . = no result given; ! = repeats disagree.

SMILES	FBW7 activator	TEAD-YAP inh	GPR151 ag	MITF primary	GPR151 conf act	GPR119 ag
FC(F)(F)c1cc2[nH]c(C3COc4ccccc4O3)nc2cc1-c1ccncc1 (centres undefined)	0.0	-15.3	8.0*	-4.6	0.3	-1.1
CCOC(=O)N1CCC(NC(=O)c2ccc(N3CC4CC(C3)c3cccc(=O)n3C4)c(NC(=O)c3ccncc3)c2)CC1 (centres undefined)	-0.2	-4.7	4.9*	-1.5	-0.8	-12.1
COc1cccc(CNC(=O)C(NS(=O)(=O)c2cccc3nsnc23)C(C)C)c1 (centres undefined)	0.0	3.9	7.1*	1.4	0.4	0.7
CCC(=O)OC1(C)C(=O)C=C2C=C(c3ccc(C#N)cc3)OC=C2C1=O (centres undefined)	0.1	.	5.0*	-18.2	0.7	6.0
O=C(Nc1cccc(NC(=O)c2ccccc2F)c1)c1ccccc1F	0.0	-7.8	1.4	12.7	.	.
CCOCCOC(=O)c1ccc(NC(=O)COc2ccc(OC)cc2)cc1	-0.6	9.1	0.1	3.0	.	.
CCC1Sc2ccccc2N(CC(=O)NCCc2ccc(OC)c(OC)c2)C1=O (centres undefined)	0.2	5.3	-1.1	12.3	.	.
CCn1c(SCc2nc(-c3cccs3)no2)nnc1-c1ccco1	0.0	-2.7	6.9*	-139.1	-0.1	6.9
COCCNc1nc(-c2cccc(O)c2)cnc1N	0.2	0.8	0.4	24.1	.	.
COc1ccc(NC(=O)c2cc3cc(OC)ccc3oc2=Nc2ccc(C(=O)O)cc2)c(OC)c1	-0.2	-8.6	0.0	10.0	.	.
COc1ccccc1CNS(=O)(=O)c1ccc(F)cc1	0.0	13.7	0.7	7.4	.	.
O=C(CCn1cnc2ccccc2c1=O)N1CCN(Cc2csc(-c3ccccc3)n2)CC1	-0.1	21.1	-0.3	-4.0	.	.
CC(C)n1cnc2c(NCc3cccc(C(F)(F)F)c3)nc(Nc3ccncc3)nc21	0.1	2.5	5.9*	19.6	0.3	3.4
CCc1nnc(NC(=O)CCCOc2ccccc2C)s1	-0.2	3.5	11.6*	-3.5	1.3	-2.3
O=C(O)c1ccc(NS(=O)(=O)c2ccc(Oc3ccccc3)cc2)cc1	0.0	-5.6	0.1	5.9	.	.
CC(=O)N1CCc2c(sc(NC(=O)Cc3ccccc3)c2C(N)=O)C1	-0.1	1.2	5.3*	2.9	0.2	0.4
COc1ccc(OC)c(/C=C2\NC(=O)N(Cc3ccc(Cl)cc3)C2=O)c1	0.7	6.0	7.9*	7.8	0.2	-5.4
O=C(Nc1cnccn1)Nc1ccc(Br)cc1Cl	-0.2	-7.0	0.2	-3.8	.	.
O=C(Nc1ccc2oc(-c3ccc(I)cc3)nc2c1)c1ccc2c(c1)OCCO2	0.0	-16.6	-0.9	-10.2	.	.
CC(=O)N1c2ccccc2NC2=C(C(=O)CC(C)(C)C2)C1c1ccccn1 (centres undefined)	0.1	-9.4	5.2*	-21.2	0.4	8.2
COc1ccc(/C=C/C(=O)NCc2ccccn2)cc1	-0.1	-21.6	-0.3	-10.4	.	.
O=C(Cn1c(-c2ccccn2)nc2ccccc21)Nc1nc2ccccc2s1	0.1	0.9	6.0*	-4.7	0.1	3.6
COc1ccc(C(=O)NCc2nnc(SCC(=O)c3ccccc3)n2C)cc1	0.1	-6.3	6.5*	13.4	-0.8	1.1
COC(=O)C(=Cc1cc(OC)c(O)c([N+](=O)[O-])c1)C(=O)OC	0.1	4.2	5.7*	20.5	0.4	7.9
CC(C)CSc1nnc(-c2cccc(S(=O)(=O)N3CCCCC3)c2)o1	0.6	14.0	-0.2	5.5	.	.
SMILES	FBW7 activator	TEAD-YAP inh	GPR151 ag	MITF primary	GPR151 conf act	GPR119 ag
CCc1ccc(C2C(C(C)=O)=C(O)C(=O)N2CCNCCO)cc1 (centres undefined)	0.1	2.5	5.4*	10.2	0.4	7.6
O=C(CSc1nc(C2CC2)nc2ccccc12)Nc1cccc(C(=O)O)c1	0.3	-0.6	0.6	10.5	.	.
O=C(NCCCc1ccncc1)C1CC12CCN(C(=O)c1cc(-c3ccccc3)no1)CC2 (centres undefined)	0.8	5.7	6.1*	17.2	1.4	4.7
CCCN1C(=S)NC2c3ccccc3OC1(C)C2C (centres undefined)	0.0	-0.6	7.5*	11.1	1.0	8.6
COc1ccccc1CNC1CCCN(c2nc(C)c3cc(F)ccc3n2)CC1 (centres undefined)	0.3	-1.3	5.4*	7.0	0.4	14.1
COc1cccc(Nc2nc(-c3ccc(OC)c(F)c3)cs2)c1	0.0	19.1	-0.2	8.5	.	.
CCCn1cc(NC(=O)c2cc3ccccc3o2)cn1	-0.1	-55.2	-1.3	-8.6	.	.
CCOc1ccc2nc(NS(=O)(=O)c3c(C)[nH]c(=O)[nH]c3=O)sc2c1	0.0	7.2	-0.6	5.6	.	.
C=CCNC(=O)c1sc(=S)n(CCc2ccccc2)c1N	-0.2	-34.3	5.2*	8.5	0.2	0.8
Cn1nccc1Nc1ccc(N2CCC(C(=O)NCc3cccc(C(F)(F)F)c3)CC2)nn1	0.0	10.8	5.2*	-3.3	1.3	1.1
Cc1c(C(c2cc(Br)c(O)c(Br)c2O)c2c(C)n(C)n(-c3ccccc3)c2=O)c(=O)n(-c2ccccc2)n1C	0.1	0.9	-0.7	7.8	.	.
COc1cccc(/C=C/c2nc3ccccc3c(=O)n2-c2ccc(NC(C)=O)cc2)c1OC	-0.3	3.4	5.6*	0.0	0.9	16.5
C/C(=N\NC(=O)c1cccc(Cl)c1)c1ccc([N+](=O)[O-])o1	1.1	-12.8	-1.1	18.7	.	.
COc1cc(NC(=O)c2cc(-c3ccc(O)cc3)on2)cc(OC)c1OC	0.0	15.6	-0.2	11.2	.	.
CCOc1ccc(C(=O)C(C)Sc2nc(C)cc(=O)[nH]2)cc1 (centres undefined)	-0.1	-7.2	5.1*	-1.6	1.2	9.2
COC(=O)C1CCN(C(=O)CC(C)(C)C)CC1	0.3	-2.5	6.1*	16.7	1.5	3.3
CC(C)CS(=O)(=O)Nc1ccc2c(c1)CCCN2S(=O)(=O)c1ccc(F)cc1	-0.1	-9.9	5.2*	-4.0	0.0	-1.7
Cc1ccc(S(=O)(=O)Nc2ccccc2C(=O)Nc2ccc(-c3nc4ccc(C)cc4s3)cc2)cc1	1.1	-2.8	-0.7	5.0	.	.
COc1ccc(/C=N/NC(=O)COc2cccc(Cl)c2)cc1I	-0.1	-3.0	-0.4	-1.8	.	.
CC(C)(C)NC(=O)CN1C(=O)[C@@H]2CCCN2C(=O)c2ccccc21	0.0	3.7	0.8	-1.8	.	.
CCCCCC(O)CCC(=O)NNC(=S)Nc1ccccc1 (centres undefined)	0.3	1.9	0.5	6.8	.	.

Assay outcomes: PubChem, The Scripps Research Institute Molecular Screening Center
